High-throughput results deposited in PubChem by National Center for Advancing Translational Sciences (NCATS).
DT40 TDP1 no CPT = qHTS for Inhibitors of human tyrosyl-DNA phosphodiesterase 1 (TDP1): qHTS in cells in absence of CPT; DT40 Tdp1-/- hTDP1 cells, no CPT, ATP luminescence, 48 h; Potency, µM (series often up to 46.2 µM), hits mostly inhibitors; 420,000 tested, 15% active; further: nearly all actives have a fitted effect of over 55% in size
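Readout: luminescence from CellTiter-Glo after 30 min in the dark at RT. Cells: DT40 Tdp1-/- with stable hTDP1, 400/well. Exposure: compounds alone, ≥48 hr, 37 °C.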
TGFb inhibitor = TGF-b pathway inhibition; HepG2 CAGA-GFP TGF-b/SMAD3 reporter, GFP fluorescence, 18 h; TGF-beta stimulated, 500 pg/mL final; Potency, µM (series often up to 46.1 µM), most hits filed as inhibitors; 410,000 tested, 1.2% active; further: nearly all actives have a fitted effect of over 65% in size
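TGF-beta reporter screen: HEPG2 CAGA-GFP, 1% FBS, 500 pg/mL TGF-beta final, 18 h; per-cell GFP summed per well; curves fitted and categorized by class.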
IL1B secr inh = inflammasome signaling inhibition, IL-1 beta readout | THP-1 LPS/ATP IL-1B secretion, AlphaLISA, 16 h; hits give low values | activity change, % at 57.5 µM | 360,000 tested, 4.7% active | AID 743279; in the data active means activity change below about -50%; inconclusive means mostly about -30% to -49%
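THP-1 cells pretreated 1 hr with compounds (up to 57.5 uM final), then stimulated with LPS (250 ng/mL final) plus ATP (1.25 mM final); secreted IL-1B measured by AlphaLISA after 16 hr, decreased signal indicating inhibition.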
DT40 TDP1 CPT = growth inhibition of DT40 Tdp1-/-;hTDP1 cells with camptothecin (screen for TDP1 inhibitors); chicken DT40 Tdp1-/-;hTDP1 cells + 20 nM CPT, ATP luminescence, 48 h; Potency, µM (series often up to 46.2 µM), actives largely listed as inhibitors; 420,000 tested, 12% active; AID 686979; further: nearly all actives have a fitted effect of over 55% in size
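Chicken DT40 Tdp1-/- cells stably complemented with human TDP1 were seeded at 400 cells/well in medium containing 20 nM camptothecin, exposed to pin-transferred compounds, and grown at 37 °C for at least 48 hr. Viability was read as ATP luminescence.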
TDP1 inh = inhibitors of human tyrosyl-DNA phosphodiesterase TDP1. Q9NUW8. recombinant TDP1, AlphaScreen DNA substrate cleavage. Potency, µM (titrated, usually from 130 µM), most hits filed as inhibitors. 350,000 tested, 0.28% active. AID 485290; further: nearly all actives have a fitted effect of over 40% in size
Target sequence (Q9NUW8 whole entry, looked up): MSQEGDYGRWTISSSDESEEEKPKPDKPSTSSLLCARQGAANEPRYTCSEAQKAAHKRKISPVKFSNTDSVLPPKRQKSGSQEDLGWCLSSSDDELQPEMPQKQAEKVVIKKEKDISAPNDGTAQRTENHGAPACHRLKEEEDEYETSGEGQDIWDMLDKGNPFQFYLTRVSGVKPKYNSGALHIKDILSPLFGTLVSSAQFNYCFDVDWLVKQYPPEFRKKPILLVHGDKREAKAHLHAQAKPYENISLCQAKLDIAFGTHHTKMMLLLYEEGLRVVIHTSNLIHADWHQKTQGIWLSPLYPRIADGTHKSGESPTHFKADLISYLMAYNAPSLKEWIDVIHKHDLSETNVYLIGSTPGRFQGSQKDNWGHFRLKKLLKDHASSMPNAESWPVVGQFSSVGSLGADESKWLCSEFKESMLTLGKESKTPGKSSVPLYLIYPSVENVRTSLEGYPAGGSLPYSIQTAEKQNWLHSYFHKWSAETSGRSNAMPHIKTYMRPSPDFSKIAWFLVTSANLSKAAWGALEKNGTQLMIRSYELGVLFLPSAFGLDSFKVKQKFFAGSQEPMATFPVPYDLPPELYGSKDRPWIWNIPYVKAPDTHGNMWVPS
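Recombinant E. coli-expressed Tdp1 (1 nM) preincubated with compound 15 min at RT, then 5'-biotin/3'-phosphotyrosine-FITC DNA substrate (15 nM) added for 5 min. AlphaScreen beads (10 ug/ml) added, 10 min RT; tyrosine-FITC cleavage read as signal loss.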
HepG2 tox = HepG2 cytotoxicity, counter-screen for TGF-b inhibitors | HepG2 CAGA-GFP viability, ATP luminescence, 18 h | 410,000 tested, 0.76% active | Potency, µM (highest dose often 46.1 µM), actives largely listed as cytotoxic | AID 588856
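CellTiter-Glo luminescence gave cytotoxicity after 18 hours at 37 degrees C. The cells were HepG2 CAGA-GFP in 1% FBS DMEM, stimulated with 500 pg/mL TGF-beta after compound addition. %Activity was normalised to no-cell wells (complete cell-killing) and DMSO (no toxicity), and curves were fitted and classified.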
Numbers stand for hits; n = inactive; u = inconclusive; x = no result shown; [ ] = dose if it differs, or a comment. Sampled rows, rich in hits. Any-hit rate of the full collection: about 18%. Unless noted, the call rests on the fitted dose curve; in most records, active means well fitted curve in the direction sought with a large enough effect; inconclusive means small, poorly fitted or top-dose-only effect, or another doubt; inactive means no such curve, though single readings can be large; an effect the other way counts as inactive or inconclusive.

SMILES	DT40 TDP1 no CPT	TGFb inhibitor	IL1B secr inh	DT40 TDP1 CPT	TDP1 inh	HepG2 tox
Cc1cc(C)cc(OCC(=O)Nc2ccncc2)c1	u	n	n	n	x	n
COc1ccc(C#Cc2c[nH]c(=O)c3cncnc23)cc1OC	n	x	x	n	n	x
Cc1cc(C)c(C#N)c(SCC(=O)Nc2ccccc2C(N)=O)n1	10.3µM	n	n	u	n	n
COc1ccc(CCNC(=O)CCc2c(C)c3cc4c(C)coc4cc3oc2=O)cc1	u	n	x	u	n	n
Cc1cccc(C(=O)Nc2ccccc2C(=O)OCc2cc(=O)n3nc(C4CC4)sc3n2)c1	n	n	x	n	n	n
Cc1cc(Nc2ccc(F)cc2)c2ccccc2n1	u	n	n	u	x	n
FC(F)(F)c1cccc(-c2cc(C3CCNCC3)[nH]n2)c1	u	n	u	u	x	n
O=C1CC(SC(=Nc2ccccc2)Nc2ccccc2)C(=O)N1c1cccc(Cl)c1 (configuration not stated)	18µM	n	n	u	n	n
COc1ccc2[nH]c(C)c(CCN(Cc3cccs3)C(=S)Nc3ccc(F)cc3)c2c1	u	u	n	u	n	n
N=c1ccn(Cc2ccc(Cl)cc2Cl)cc1	5.2µM	u	u	3.7µM	n	n
CCCOc1ccccc1C(=O)N1CCC(c2nc3ccccc3s2)CC1	10.3µM	u	x	23.1µM	n	n
CCCCCCCCCCCCCCCC[N+](C)(C)CCl	2.3µM	u	-92	1.8µM	x	n
COc1ccc(-c2c(C3=CCCCC3)oc3ccc(-c4ccc5c(c4)OCO5)cc23)cn1	14.6µM	n	n	u	x	n
Cc1ccc(CNC(=O)CCc2c(C)nc3c4c(C)cc(C)nc4nn3c2C)cc1	n	n	x	n	n	n
Cc1ccc(-c2nnn(CC(=O)N(Cc3ccccc3)C(C(=O)NC(C)(C)C)c3ccncc3)n2)o1 (configuration not stated)	n	n	n	n	n	n
Cc1ccc(/C=C2\SC(=S)N(CC3CCCO3)C2=O)o1 (configuration not stated)	u	n	-96	u	n	n
CCNC(=S)N(CCc1c(C)[nH]c2ccc(C)cc12)Cc1cccnc1	29.1µM	n	n	u	x	n
O=C(CC(SCCO)c1ccc2c(c1)OCO2)c1cccs1 (configuration not stated)	12µM	u	-75	12µM	n	n
O=C(Nc1ccc(F)cc1)Nc1ccc(NC(=O)c2ccccc2O)cc1	n	n	n	n	x	n
O=C(CCCn1c(=O)c2ccccc2n(CC(=O)Nc2cccc(C(F)(F)F)c2)c1=O)NCc1ccc2c(c1)OCO2	n	n	x	n	n	n
Cc1ccc(NC(=O)CN2C(=O)N/C(=C\c3cccn3-c3cccc(C(=O)O)c3)C2=O)cc1	n	n	n	n	2.82µM	n
Cc1ccc(S(=O)(=O)N2CCC(c3nnc(-c4cccc(C)c4)o3)CC2)cc1	3.7µM	u	x	3.7µM	n	n
O=NNc1nc2ccccc2n1Cc1ccccc1	2.31µM	u	n	4.61µM	x	n
COc1ccc(C(CNC(=O)c2ccc(S(=O)(=O)N3CC(C)CC(C)C3)cc2)N(C)C)cc1 (configuration not stated)	29.1µM	u	-52.2	u	n	n
Cc1ccc(NC(=O)CSc2ccccc2NC(=O)c2ccccc2Cl)cc1Cl	18µM	u	n	u	u	n
SMILES	DT40 TDP1 no CPT	TGFb inhibitor	IL1B secr inh	DT40 TDP1 CPT	TDP1 inh	HepG2 tox
CCOc1ccc(NC(=O)c2c(Nc3ccc(OC)cc3OC)sc(C(=O)c3ccc(Cl)cc3)c2N)cc1	13µM	n	x	11.6µM	n	n
CC(C)CCNC(=O)c1onc(CSc2ccc(F)cc2)c1C(=O)NCCC(C)C	u	n	n	u	x	n
COc1ccc(-n2nc(C(=O)NCC(=O)N3CCN(c4ccccn4)CC3)c3ccccc3c2=O)cc1Cl	11.6µM	n	n	11.6µM	n	n
Cc1ccc(C(=O)NCC(=O)N(C)Cc2ccc(Cl)cc2Cl)s1	u	n	n	u	n[0.505 µM]	n
CC(C)c1ccc(O)c(C(=O)c2cnn(-c3ccccc3)c2)c1	n	n	n	n	x	n
COc1ccc(OC)c(-c2csc(NC(=O)c3ccc4c(c3)OCO4)n2)c1	15µM	n	n	u	n	n
O=[N+]([O-])c1ccc(S(=O)(=O)N2CCN(c3nc(-c4cccs4)nc4ccccc34)CC2)cc1	n	n	x	n	n	n
COc1ccc(-c2[nH]ncc2CN(C)C(C)c2cccs2)c(F)c1 (configuration not stated)	u	n	n	16µM	n	n
CO[C@H]1CN(C)C(=O)c2cc(NS(=O)(=O)c3ccccc3)ccc2OC[C@@H](C)N(Cc2ccccn2)C[C@@H]1C	n	x	n	n	x	x
Cc1cccc(NS(=O)(=O)c2cc([N+](=O)[O-])ccc2C)n1	n	u	n	n	n	n
COc1cc(-c2nnc3sc(Cc4ccc(Cl)cc4)nn23)cc(OC)c1OC	9.2µM	n	n	12µM	x	n
NN/C(=C\[N+](=O)[O-])Nc1ccccc1	20.6µM	n	n	u	n	n
COc1ccc(OC)c(C2CC(c3ccccc3)=NN2C(=S)Nc2ccccc2)c1 (configuration not stated)	3.66µM	n	n	3.66µM	n	n
CC/C(=N/NC(=O)c1ccccc1O)c1c(C)[nH]n(-c2ccccc2)c1=O	1.8µM	u	n	2.1µM	x	n
CN(C)CCCN(C(=O)/C=C/c1cccs1)c1nc2c(F)cccc2s1	21µM	18µM	-105	21µM	n	13µM
O=C1CN(C(=O)COc2ccc(Cl)cc2)C(c2ccc(F)cc2)c2cc(Br)ccc2N1 (configuration not stated)	u	n	x	u	n	n
OC1(C2(O)CC(c3ccccc3)ON2)CCCCC1 (configuration not stated)	18µM	u	-69	u	n	n
COc1cccc(-c2nc3nc(C)cc(C)n3c2Nc2ccc3c(c2)OCCO3)c1	25.9µM	x	n	u	x	x
